# Data taken from the supplement of paper PMC8975748.
# Counter-ions that a name gives are not always drawn. ± gives the standard deviation of the averaged measurements.
# Assays:
# [1] = test system: Saccharomyces cerevisiae BY4741 SeMeCo community; test: mean cell size (pixel area) (pixels); higher = larger cells; conditions: 10 µM; 24 h; SM minimal medium
# How it was run: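 A four-plasmid fluorescent Saccharomyces cerevisiae BY4741 community was tested; each plasmid complements one auxotrophy and carries a fluorescent marker. An overnight preculture at OD600 = 1.0 was diluted to OD600 = 0.3, and 70 µl was added to 384-well plates acoustically predosed with drug (final 10 µM) in SM medium for 24 h. Cells were fixed with paraformaldehyde and imaged by automated confocal microscopy, with analysis in Harmony. Mean cell pixel area per well is averaged over 3 replicates. Same SeMeCo high-content imaging drug screen: Selleck FDA-approved drugs at 10 µM, 24 h in SM medium, 384-well plates, 3 replicates.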
# [2] = test system: Saccharomyces cerevisiae BY4741 SeMeCo community; test: z-score of subpopulation abundance vs DMSO median, subpopulation auxotrophic for M; higher = larger share of this subpopulation than in DMSO controls; conditions: 10 µM; 24 h; SM minimal medium; subpopulation (auxotrophy): M
# How it was run: (§1)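 A Saccharomyces cerevisiae BY4741 community carried four plasmids, each restoring one auxotrophy and encoding a distinct fluorescent protein. It was pre-grown overnight to OD600 1.0, diluted to 0.3, and 70 µl was added to 384-well plates acoustically predosed with library drugs (10 µM final), then grown 24 h in minimal SM medium. Cells were paraformaldehyde-fixed and imaged by automated confocal microscopy, with single-auxotroph fluorescent strains setting thresholds and autofluorescence correction. Each subpopulation's abundance was scored as a z-score against the vehicle-well median.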
# [3] = test system: Saccharomyces cerevisiae BY4741 SeMeCo community; test: z-score of subpopulation abundance vs DMSO median, subpopulation auxotrophic for L; higher = larger share of this subpopulation than in DMSO controls; conditions: 10 µM; 24 h; SM minimal medium; subpopulation (auxotrophy): L
# How it was run: as §1
# [4] = test system: Saccharomyces cerevisiae BY4741 SeMeCo community; test: z-score of subpopulation abundance vs DMSO median, subpopulation auxotrophic for U; higher = larger share of this subpopulation than in DMSO controls; conditions: 10 µM; 24 h; SM minimal medium; subpopulation (auxotrophy): U
# How it was run: as §1
# [5] = test system: Saccharomyces cerevisiae BY4741 SeMeCo community; test: z-score of subpopulation abundance vs DMSO median, subpopulation auxotrophic for H; higher = larger share of this subpopulation than in DMSO controls; conditions: 10 µM; 24 h; SM minimal medium; subpopulation (auxotrophy): H
# How it was run: as §1
# [6] = test system: Saccharomyces cerevisiae BY4741 SeMeCo community; test: z-score of subpopulation abundance vs DMSO median, subpopulation auxotrophic for LM; higher = larger share of this subpopulation than in DMSO controls; conditions: 10 µM; 24 h; SM minimal medium; subpopulation (auxotrophy): LM
# How it was run: as §1
# [7] = test system: Saccharomyces cerevisiae BY4741 SeMeCo community; test: z-score of subpopulation abundance vs DMSO median, subpopulation auxotrophic for HM; higher = larger share of this subpopulation than in DMSO controls; conditions: 10 µM; 24 h; SM minimal medium; subpopulation (auxotrophy): HM
# How it was run: as §1
# [8] = test system: Saccharomyces cerevisiae BY4741 SeMeCo community; test: z-score of subpopulation abundance vs DMSO median, subpopulation auxotrophic for HU; higher = larger share of this subpopulation than in DMSO controls; conditions: 10 µM; 24 h; SM minimal medium; subpopulation (auxotrophy): HU
# How it was run: as §1
# [9] = test system: Saccharomyces cerevisiae BY4741 SeMeCo community; test: z-score of subpopulation abundance vs DMSO median, subpopulation auxotrophic for UM; higher = larger share of this subpopulation than in DMSO controls; conditions: 10 µM; 24 h; SM minimal medium; subpopulation (auxotrophy): UM
# How it was run: as §1
# [10] = test system: Saccharomyces cerevisiae BY4741 SeMeCo community; test: z-score of subpopulation abundance vs DMSO median, subpopulation auxotrophic for HL; higher = larger share of this subpopulation than in DMSO controls; conditions: 10 µM; 24 h; SM minimal medium; subpopulation (auxotrophy): HL
# How it was run: as §1
# [11] = test system: Saccharomyces cerevisiae BY4741 SeMeCo community; test: z-score of subpopulation abundance vs DMSO median, subpopulation auxotrophic for HLU; higher = larger share of this subpopulation than in DMSO controls; conditions: 10 µM; 24 h; SM minimal medium; subpopulation (auxotrophy): HLU
# How it was run: as §1
# [12] = test system: Saccharomyces cerevisiae BY4741 SeMeCo community; test: z-score of subpopulation abundance vs DMSO median, subpopulation auxotrophic for HLM; higher = larger share of this subpopulation than in DMSO controls; conditions: 10 µM; 24 h; SM minimal medium; subpopulation (auxotrophy): HLM
# How it was run: as §1
# [13] = test system: Saccharomyces cerevisiae BY4741 SeMeCo community; test: z-score of subpopulation abundance vs DMSO median, subpopulation auxotrophic for HUM; higher = larger share of this subpopulation than in DMSO controls; conditions: 10 µM; 24 h; SM minimal medium; subpopulation (auxotrophy): HUM
# How it was run: as §1
# [14] = test system: Saccharomyces cerevisiae BY4741 SeMeCo community; test: z-score of subpopulation abundance vs DMSO median, subpopulation auxotrophic for LUM; higher = larger share of this subpopulation than in DMSO controls; conditions: 10 µM; 24 h; SM minimal medium; subpopulation (auxotrophy): LUM
# How it was run: as §1
# [15] = test system: Saccharomyces cerevisiae BY4741 SeMeCo community; test: z-score of subpopulation abundance vs DMSO median, subpopulation auxotrophic for HLUM; higher = larger share of this subpopulation than in DMSO controls; conditions: 10 µM; 24 h; SM minimal medium; subpopulation (auxotrophy): HLUM
# How it was run: as §1
# [16] = test system: Saccharomyces cerevisiae BY4741 SeMeCo community; test: z-score of subpopulation abundance vs DMSO median, subpopulation auxotrophic for LU; higher = larger share of this subpopulation than in DMSO controls; conditions: 10 µM; 24 h; SM minimal medium; subpopulation (auxotrophy): LU
# How it was run: as §1
# [17] = test system: Saccharomyces cerevisiae BY4741 SeMeCo community; test: z-score of prototroph abundance vs DMSO median; higher = larger share of this subpopulation than in DMSO controls; conditions: 10 µM; 24 h; SM minimal medium; subpopulation (auxotrophy): Prototroph
# How it was run: as §1
SMILES,mean cell size [1],z-score of subpopulation abundance [2],z-score of subpopulation abundance [3],z-score of subpopulation abundance [4],z-score of subpopulation abundance [5],z-score of subpopulation abundance [6],z-score of subpopulation abundance [7],z-score of subpopulation abundance [8],z-score of subpopulation abundance [9],z-score of subpopulation abundance [10],z-score of subpopulation abundance [11],z-score of subpopulation abundance [12],z-score of subpopulation abundance [13],z-score of subpopulation abundance [14],z-score of subpopulation abundance [15],z-score of subpopulation abundance [16],z-score of prototroph abundance [17]
COc1ccc2cc(CCC(C)=O)ccc2c1 [Nabumetone],12.5 ± 0.13,0.05,-1.25,0.54,-1.58,-1.42,-0.96,-0.64,-0.41,-1.5,-0.94,-0.91,-0.22,-0.43,-1.51,–,–
CCCCCOc1ccc(-c2ccc(-c3ccc(C(=O)N[C@H]4C[C@@H](O)[C@@H](O)NC(=O)[C@@H]5[C@@H](O)[C@@H](C)CN5C(=O)[C@H]([C@@H](C)O)NC(=O)[C@H]([C@H](O)[C@@H](O)c5ccc(O)cc5)NC(=O)[C@@H]5C[C@@H](O)CN5C(=O)[C@H]([C@@H](C)O)NC4=O)cc3)cc2)cc1,12.6 ± 0.25,-11.7,–,0.13,25,1.2,0.97,–,1.54,31.2,21.5,42,–,9.08,76,5.21,–
COc1cc(O)c(C(=O)Nc2nc(C(=O)NCCN(C(C)C)C(C)C)cs2)cc1OC [Acotiamide hydrochloride],12.4 ± 0.15,-0.47,-0.26,0.89,0.42,-0.2,0.26,0.71,0.4,-0.16,0.19,0.13,0.54,-0.38,-0.39,–,-0.4
Cc1c(-c2ccc(O)cc2)n(Cc2ccc(OCCN3CCCCCC3)cc2)c2ccc(O)cc12 [Bazedoxifene Acetate],12.6 ± 0.073,0.99,–,-0.25,0.29,-0.35,0.8,-1.12,0.36,-0.12,0.21,–,–,0.65,-0.3,0.06,-0.23
NC(CO)(CO)CO [Trometamol],12.2 ± 0.18,0.08,–,0.6,-0.42,-0.62,-0.48,0.55,0.88,0,-0.13,–,-0.08,0.42,-0.35,0.36,-0.35
CC(C)[C@H]1CC[C@H](C(=O)N[C@H](Cc2ccccc2)C(=O)O)CC1 [Nateglinide],–,1.18,–,-0.59,0.66,0.32,0.65,0.06,0.38,-0.02,-0.32,0.89,–,1.15,–,0,-0.85
NC(=O)Cc1cccc(C(=O)c2ccccc2)c1N [Nepafenac],12.3 ± 0.27,0.62,1.39,-1.24,-0.38,1.58,0.5,-1.05,-0.53,0.69,0.04,-0.23,-0.01,0.29,0.1,–,0.25
C[N+]1(C)CCC(OC(=O)C(O)(c2ccccc2)C2CCCC2)C1 (stereo not drawn) [Glycopyrrolate],12.32 ± 0.11,0.07,-0.73,1.42,-0.58,-0.6,-0.21,0.57,1.58,-0.5,-0.14,0.17,–,0.56,-0.01,–,-0.59
O=C1CCc2cc(OCCCCc3nnnn3C3CCCCC3)ccc2N1 [Cilostazol],12.32 ± 0.082,-0.68,0.75,-0.86,–,-0.83,-0.41,-0.16,–,-0.05,-0.44,-0.55,-0.31,–,-0.57,–,0.97
COC(=O)Nc1nc2cc(Sc3ccccc3)ccc2[nH]1 [Fenbendazole],–,0.61,0.52,-0.17,0.06,–,0.22,-0.37,–,0.48,-0.08,-0.31,0.36,0.53,–,–,0.03
COCCCOc1ccnc(C[S+]([O-])c2nc3ccccc3[nH]2)c1C (stereo not drawn) [Rabeprazole],12.5 ± 0.21,-1.07,1.62,0.43,2.01,-0.33,0.01,0.85,-0.92,1.62,1.71,0.32,0.23,–,0,–,-0.81
CCCCCCCN(CC)CCCC(O)c1ccc(NS(C)(=O)=O)cc1 (stereo not drawn) [Ibutilide Fumarate],12.5 ± 0.2,-0.42,-0.88,0.93,0.34,-0.88,0.11,0.97,0.25,-0.89,-0.63,-0.14,–,0.19,–,–,–
CCOc1ccc2ccccc2c1C(=O)N[C@@H]1C(=O)N2[C@@H]1SC(C)(C)[C@@H]2C(=O)O [Nafcillin Sodium],12.2 ± 0.23,-0.26,0.95,–,-0.47,0.39,–,-0.72,-0.68,-0.51,-0.19,-0.71,0,0.08,-0.09,–,0.32
CC1=C[C@H]2C(=O)O[C@H]3C[C@@H](C/C=C(\C)C[C@@H](C)/C=C/C=C4\CO[C@H](/C1=N\O)[C@@]42O)O[C@@]1(CC[C@H](C)[C@@H](C)O1)C3.CC[C@H]1O[C@]2(CC[C@@H]1C)C[C@@H]1C[C@@H](C/C=C(\C)C[C@@H](C)/C=C/C=C3\CO[C@@H]4/C(=N\O)C(C)=C[C@@H](C(=O)O1)[C@]34O)O2 [Milbemycin Oxime],–,-1.4,0.14,-0.74,2.17,-0.44,–,–,–,1.42,-0.11,-0.22,0.03,-0.87,-0.41,–,–
C[C@H]1c2cccc(O)c2C(O)=C2C(=O)[C@]3(O)C(O)=C(C(N)=O)C(=O)[C@@H](N(C)C)[C@@H]3[C@@H](O)[C@@H]21 [Doxycycline],–,0.04,-0.26,–,-0.79,-0.26,-0.76,-1.25,–,-0.31,-0.24,-0.1,-1.21,-0.15,0.32,–,1.27
